From PubChem BioAssay (NCI) come the findings set out here.

Compounds without any hit were thinned out: in the full panel of roughly 83,000, 20% have a hit.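 96-well plates, one dose, 48 hours. Percent growth reported; active if below 10.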 A number with no mark means an inactive call. Activity calls are given as the source filed them.

Test systems include DU-145 prostate; K-562 leukemia; MALME-3M melanoma; MDA-MB-231 breast; RXF 393 renal; SF-268 CNS; SF-295 CNS; SF-539 CNS; UACC-257 melanoma; M14 melanoma; HCT-15 colon; HT29 colon; SNB-75 CNS; SNB-19 CNS; U251 CNS; PC-3 prostate; UACC-62 melanoma; LOX IMVI melanoma; SK-MEL-28 melanoma; SK-MEL-5 melanoma.
What all share (test): NCI-60 one-dose screen, 48 h (100 = growth as untreated, 0 = no growth, -100 = all killed)
What all share (settings): 10 µM unless noted

Consider `O=C(N/N=C/c1ccc2c(c1)OCO2)c1cnn2c1NC(c1ccccc1)C2` (configuration not stated), for which the growth is 60.9% in the test on DU-145 prostate; 29.8% in the test on K-562 leukemia; 55.1% in the test with MALME-3M melanoma; 53.2% in the test on MDA-MB-231 breast; 6.73% (active) in the test with RXF 393 renal; 66% in the test with SF-268 CNS. The growth was 47.3% in the test on SF-295 CNS; 59.1% in the test with SF-539 CNS; 72.4% in the test with UACC-257 melanoma; 42.7% with M14 melanoma; 28% in the test on HCT-15 colon; 26.7% in the test with HT29 colon. Also, the growth is 54.8% with SNB-75 CNS; 62.9% with SNB-19 CNS; 69.6% with U251 CNS; 50.2% with PC-3 prostate; 32.7% in the test on UACC-62 melanoma; 26.4% in the test on LOX IMVI melanoma. For the same compound, the growth in the test on SK-MEL-28 melanoma is 71.8%.

As for `O=C1c2ccccc2-c2nnc(-c3ccc(Br)cc3)cc21`, the growth in the test with DU-145 prostate is 55.8%; in the test with K-562 leukemia, 16.5%; in the test with MALME-3M melanoma, -3.82% (active); in the test on MDA-MB-231 breast, 14.1%; with RXF 393 renal it was 33.7%; in the test with SF-268 CNS it was 59.3%. Further, the growth in the test with SF-295 CNS was 13.6%; with SF-539 CNS, 56.7%; with UACC-257 melanoma, 52.6%; with M14 melanoma it was 37.2%; in the test with HCT-15 colon, 59.8%; with HT29 colon, 82.5%. For the same compound, the growth is 36.9% in the test on SNB-75 CNS; 87.1% in the test with SNB-19 CNS; 28.8% with U251 CNS; 51.3% in the test with PC-3 prostate; 16% in the test on UACC-62 melanoma; 1.78% (active) in the test with LOX IMVI melanoma. Further, the growth in the test with SK-MEL-28 melanoma was 13.8%.

As to `FC(F)(F)Oc1ccc2c(c1)C[C@H]1C[C@@H](c3ccoc3)N2O1`, the growth with DU-145 prostate was 110%; with K-562 leukemia, 91.8%; in the test on MALME-3M melanoma it was 109%; with MDA-MB-231 breast, 93.9%; in the test on RXF 393 renal, 134%; in the test on SF-268 CNS, 126%. Also, the growth with SF-295 CNS is 91.2%; in the test with SF-539 CNS, 93.9%; in the test on UACC-257 melanoma, 87.4%; in the test on M14 melanoma, 117%; with HCT-15 colon, 95.1%; in the test with HT29 colon, 99.9%. For the same compound, the growth in the test on SNB-75 CNS is 99.5%; with SNB-19 CNS, 105%; with U251 CNS it was 94.5%; in the test with PC-3 prostate it was 92.8%; in the test with UACC-62 melanoma it was 98.8%; in the test with LOX IMVI melanoma it was 91.8%. Also, the growth in the test on SK-MEL-28 melanoma was 108%.

With `COc1ccccc1/C=C/C(=O)/C=C/c1ccccc1O`, the growth in the test with DU-145 prostate was -31.2% (active); in the test with K-562 leukemia, -6.29% (active); with MALME-3M melanoma, -3.21% (active); in the test with MDA-MB-231 breast it was 4.57% (active); in the test with RXF 393 renal, -75.8% (active); with SF-268 CNS, 1.68% (active). Also, the growth with SF-295 CNS was -37.4% (active); in the test with SF-539 CNS it was -63% (active); with UACC-257 melanoma it was 69.7%; in the test on M14 melanoma, -31% (active); with HCT-15 colon, -17.7% (active); in the test with HT29 colon it was -41.8% (active). The growth was 31.3% in the test on SNB-75 CNS; 31.8% in the test on SNB-19 CNS; -78.9% (active) with U251 CNS; 63.7% in the test on SK-MEL-5 melanoma; -58.9% (active) in the test on UACC-62 melanoma; -67.7% (active) with LOX IMVI melanoma. Moreover, the growth with SK-MEL-28 melanoma is -86.9% (active).

As for `COc1cc(/C=N/NC(=O)c2cnn3c2NC(c2ccccc2)C3)ccc1OC1CCCC1` (configuration not stated), the growth in the test on DU-145 prostate is 26.5%; in the test on K-562 leukemia, 18.7%; in the test with MALME-3M melanoma, 40.1%; in the test with MDA-MB-231 breast it was 52.7%; in the test with RXF 393 renal, -27.9% (active); in the test on SF-268 CNS, 36.9%. The growth in the test with SF-295 CNS is 6.52% (active); in the test with SF-539 CNS, -15.6% (active); in the test on UACC-257 melanoma, 43.4%; in the test with M14 melanoma, 22.8%; in the test with HCT-15 colon it was 24.6%; with HT29 colon it was 11.8%. Besides, the growth in the test on SNB-75 CNS is -13.7% (active); in the test with SNB-19 CNS it was 39.1%; in the test with U251 CNS, 33%; in the test on PC-3 prostate, 10.1%; in the test on UACC-62 melanoma, 23.8%; with LOX IMVI melanoma, 21.7%. Moreover, the growth with SK-MEL-28 melanoma is 40.3%.

On to `C[C@@H](Oc1cc(-c2cnn(C3CC4(CCCNC4)C3)c2)cnc1N)c1c(Cl)ccc(F)c1Cl` (some centres not stated), for which the growth was 36.7% with DU-145 prostate; 0.205% (active) with K-562 leukemia; -64.7% (active) with MALME-3M melanoma; 2.82% (active) in the test with MDA-MB-231 breast; -9.61% (active) in the test on RXF 393 renal; 23% in the test on SF-268 CNS. The growth in the test on SF-295 CNS is 14.4%; in the test on SF-539 CNS, 11.2%; in the test on UACC-257 melanoma it was -87.2% (active); with M14 melanoma, -59.5% (active); in the test with HCT-15 colon it was 16.2%; in the test with HT29 colon it was -47.7% (active). Besides, the growth with SNB-75 CNS is 10.3%; in the test on SNB-19 CNS, 72.3%; with U251 CNS, 29.5%; in the test on PC-3 prostate, 15.6%; with UACC-62 melanoma, 14.3%; with LOX IMVI melanoma it was -73% (active). Besides, the growth in the test on SK-MEL-28 melanoma is -67.2% (active).

With `Cc1c(NCC(=O)Nc2nc3ccccc3[nH]2)c(=O)n(-c2ccccc2)n1C`, the growth with DU-145 prostate was 112%; with K-562 leukemia it was 101%; in the test on MALME-3M melanoma, 98.4%; in the test with MDA-MB-231 breast, 99.3%; in the test with RXF 393 renal it was 102%; in the test with SF-268 CNS, 103%. The growth with SF-295 CNS is 109%; with SF-539 CNS it was 97.7%; in the test on UACC-257 melanoma, 94.4%; with M14 melanoma, 105%; with HCT-15 colon, 94.5%; with HT29 colon it was 105%. Further, the growth with SNB-75 CNS was 94.3%; in the test on SNB-19 CNS, 97%; with U251 CNS it was 96.7%; with PC-3 prostate, 92.7%; with UACC-62 melanoma, 102%; in the test with LOX IMVI melanoma, 97.1%. Further, the growth in the test on SK-MEL-28 melanoma was 110%.

With `COc1cc(C2CC(=O)Nc3c2ccc2ccccc32)cc(Br)c1OC` (configuration not stated), the growth in the test on DU-145 prostate is -4.56% (active); in the test with K-562 leukemia it was 6.59% (active); in the test on MALME-3M melanoma, 27.6%; in the test with MDA-MB-231 breast, 28.5%; in the test with RXF 393 renal it was -1.55% (active); in the test on SF-268 CNS, 42.5%. Besides, the growth in the test with SF-295 CNS was -33.7% (active); in the test with SF-539 CNS, 0.195% (active); in the test on UACC-257 melanoma, 59.7%; with M14 melanoma it was -15.3% (active); with HCT-15 colon it was 27.9%; in the test with HT29 colon, -6.29% (active). Moreover, the growth in the test with SNB-75 CNS was -18.6% (active); in the test with SNB-19 CNS, 39%; in the test with U251 CNS, 18.6%; in the test with PC-3 prostate, 15.2%; in the test on UACC-62 melanoma, 12.1%; with LOX IMVI melanoma it was 25.1%. In addition, the growth in the test on SK-MEL-28 melanoma is 43.6%.
